The whole screen tested about 360,000 compounds, of which about 10,000 (2.8%) were called active. About 4% were inconclusive and are not listed. The entries come from a sample that favours actives as a whole. Unmarked numbers belong to inactive results. Calls come from the whole dose curve; as a rule, active = well fitted inhibition curve with a large enough effect; inconclusive = small, poorly fitted or top-dose-only effect; inactive = flat fitted curve, though single readings scatter.
What follows are compounds tested against Serine/threonine-protein kinase PLK1 (Homo sapiens) (UniProt P53350) (assay: qHTS for Inhibitors of PLK1-PDB (polo-like kinase 1 - polo-box domain): Primary Screen). Conditions: Plk1 PBD binding of FITC phosphopeptide, fluorescence polarization.
Sequence of Serine/threonine-protein kinase PLK1 (Homo sapiens) (P53350 whole entry, looked up, the tested form may be a part): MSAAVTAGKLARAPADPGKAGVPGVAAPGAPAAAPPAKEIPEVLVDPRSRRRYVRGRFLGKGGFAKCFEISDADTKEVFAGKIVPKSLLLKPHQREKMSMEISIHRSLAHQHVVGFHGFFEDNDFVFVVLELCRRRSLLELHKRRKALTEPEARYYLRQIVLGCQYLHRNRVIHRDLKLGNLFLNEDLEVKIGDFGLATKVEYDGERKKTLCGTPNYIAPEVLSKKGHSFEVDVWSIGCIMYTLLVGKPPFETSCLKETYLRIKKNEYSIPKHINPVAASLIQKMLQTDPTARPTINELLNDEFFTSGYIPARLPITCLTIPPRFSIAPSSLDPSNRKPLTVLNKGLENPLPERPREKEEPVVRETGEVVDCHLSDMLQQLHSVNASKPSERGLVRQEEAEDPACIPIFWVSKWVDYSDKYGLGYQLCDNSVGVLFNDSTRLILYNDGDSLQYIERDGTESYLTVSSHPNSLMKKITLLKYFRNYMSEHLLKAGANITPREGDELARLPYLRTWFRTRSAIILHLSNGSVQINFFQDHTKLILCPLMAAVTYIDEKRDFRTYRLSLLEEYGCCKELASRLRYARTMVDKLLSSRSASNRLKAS
`CC1Cc2ccccc2N1C(=O)CSc1nnc(-c2ccc(S(=O)(=O)N3CCCC3)cc2)n1C` (configuration not stated) gave a max response, negative = inhibition of -7.29%. In the case of `O=C(NCc1nnnn1-c1ccc(Cl)cc1)c1ccc2c(c1)OCO2`, the max response, negative = inhibition is reported as -15.4%. Compound `OC[C@@H]1CN(Cc2ccc(Cl)cc2)C[C@H](n2cnc3c(NCc4ccncc4)ncnc32)O1` has a max response, negative = inhibition of -6.44%. `CSc1ccccc1C(=O)NCc1ccccc1` gave a max response, negative = inhibition of -11.2%. Work on `Cc1cccc(C)c1NC(=O)CNC(=O)c1ccc(N2CCOCC2)c([N+](=O)[O-])c1` yielded a max response, negative = inhibition of -13.7%. For `CCOc1ccc(CCN2C(=O)C(=O)N([C@@H](CC(C)C)CN3CCC[C@H]3CN3C(=O)C(=O)NC[C@@H]3Cc3ccccc3)C[C@@H]2CC(C)C)cc1`, the max response, negative = inhibition was -0.137%. In the case of `O=C1/C(=C/c2ccc(F)cc2)SC(=S)N1CCCC(=O)N1CCCCC1CCO` (configuration not stated), the max response, negative = inhibition is reported as -15.9%. `c1ccc(-n2nc3ccccc3n2)cc1` was tested, and the Potency was 29.9 µM (active). In the case of `CCOC(=O)c1ccccc1CN1C(=O)c2ccccc2S1(=O)=O`, the max response, negative = inhibition is reported as -6.41%. For `CC1CCCCC1NC(=O)COc1ccc(C#N)cc1` (configuration not stated), the max response, negative = inhibition was -1.85%. With `CCOc1cc(/C=C2\C(=N)N3N=C(C)SC3=NC2=O)ccc1OCCOc1ccccc1` the max response, negative = inhibition was -10.7%. For `COc1ccc(-c2cn(-c3ccc(OC)cc3)c(=S)[nH]2)cc1`, the Potency was 21.2 µM (active). With `OCC[C@H]1C[C@@H](O)[C@H](O)[C@@]2(OCCc3ccccc32)O1` the Potency was 21.2 µM (active). `COC(=O)Cc1ccc(OC2(C)CCN(Cc3ccc4c(c3)OCCO4)C2)cc1` (configuration not stated) was tested, and the max response, negative = inhibition was -7.87%. In the case of `CCSc1nc(O)c(C(c2cccc(OC)c2)c2c(O)nc(SCC)[nH]c2=O)c(=O)[nH]1`, the max response, negative = inhibition is reported as -21.7%. For `CSc1ncnc2c1ncn2CCCNCc1cccs1`, the max response, negative = inhibition was -6.17%. For `COc1ccc(Cl)cc1NC(=O)CCS(=O)(=O)c1ccc(Br)cc1`, the Potency was 15 µM (active). Compound `CCOC(=O)c1c(Cc2ccc(Cl)cc2)c[nH]c1C` has a max response, negative = inhibition of -3.47%. For `Cc1ccc(Cc2c(-c3ccccc3)nc3ccc(Cl)cn23)cc1`, the max response, negative = inhibition was -1.42%. `CC1(Oc2ccc(Cl)cc2)CCN(Cc2csc3ccccc23)C1` (configuration not stated) showed a max response, negative = inhibition of -4.39%. For `O=C(c1ccc(C(F)(F)F)cc1)C1CCCN(C(=O)c2csnn2)C1` (configuration not stated), the max response, negative = inhibition was 2.18%. For `Cc1ccc(-c2cnc(C(O)c3cc(Cl)cc(Cl)c3)[nH]2)cc1` (configuration not stated), the max response, negative = inhibition was 5.64%.

Reference: PubChem BioAssay AID720504 (National Center for Advancing Translational Sciences (NCATS), 2013)
% is set by controls: 0 for no effect and ±100 for the full control effect; potency is the fitted concentration of half-maximal effect.
Note: nearly all actives have a fitted effect of over 65% in size.
Throughout, for max response, negative = inhibition: series mostly up to about 57 µM.
